Outcome data for eight molecules are collected here from PubChem BioAssay AID493123 (National Center for Advancing Translational Sciences (NCATS), 2011).

The source made the active and inactive calls. No rule for the calls is given here.

The assay can be described thus: Concentration response confirmation assay for small molecule inhibitors of Shiga toxin. Particulars: cell-based concentration response; series mostly up to 76.6 µM.
For `CC1CCC/C=C/C2CC(O)CC2C(O)/C=C/C(=O)O1` (stereo not drawn), the molecule was classed as inactive.

Consider `Cc1cccc(NC(=O)CCN2C(=O)c3ccccc3S2(=O)=O)c1C`, for which the molecule was classed as inactive.

With `CN(C)S(=O)(=O)c1ccc(C(=O)Nc2ccc(CN3CCCC3)cc2)cc1`, the molecule was called inactive.

`O=C(CC(c1ccccc1)c1cc(Cl)ccc1O)N1CCCC1` (stereo not drawn): the molecule was called inactive.

Turning to `C=CCNC(=O)c1ccc(C)c(Br)c1`, the outcome was inactive.

As to `COc1ccc(C(C)(C)C)cc1NC(=O)c1ccc2c(c1)SC1=NS(=O)(=O)CCN12`, the outcome was inactive.

Regarding `CCn1c2ccccc2c2cc(NC(=O)c3cccc([N+](=O)[O-])c3)ccc21`, the result was inactive.

For the molecule `CCN1C(=O)/C(=C/c2ccc(OC)c(OC)c2)N=C1SCC(=O)NCc1ccco1`, the molecule was classed as inactive.
